Compounds with a hit are over-represented: about 12% of the library has one in this group of screens.
USP28 inh – inhibitors of human USP28 deubiquitinase | purified USP28, Ub-rhodamine cleavage fluorescence, 30 min | actives 3% (n = 47,000) | inhibition, % at 25 µM | Ubiquitin carboxyl-terminal hydrolase 28 (Homo sapiens), Q96RU2
USP17 inh – inhibitors of human USP17 deubiquitinase; purified USP17, Ub-rhodamine cleavage fluorescence, 3 h; inhibition, % at 50 µM; Ubiquitin carboxyl-terminal hydrolase 17-like protein 5 (Homo sapiens), A8MUK1; AID 1645855, 2021; actives 6.5% (n = 47,000)
USP30 inh – inhibitors of human USP30 deubiquitinase. Ubiquitin carboxyl-terminal hydrolase 30 (Homo sapiens), Q70CQ3. purified USP30, Ub-rhodamine cleavage fluorescence. inhibition, % at 25 µM. actives 5.3% (n = 47,000). AID 1645860, 2021
Target sequence (Q70CQ3 whole entry, looked up): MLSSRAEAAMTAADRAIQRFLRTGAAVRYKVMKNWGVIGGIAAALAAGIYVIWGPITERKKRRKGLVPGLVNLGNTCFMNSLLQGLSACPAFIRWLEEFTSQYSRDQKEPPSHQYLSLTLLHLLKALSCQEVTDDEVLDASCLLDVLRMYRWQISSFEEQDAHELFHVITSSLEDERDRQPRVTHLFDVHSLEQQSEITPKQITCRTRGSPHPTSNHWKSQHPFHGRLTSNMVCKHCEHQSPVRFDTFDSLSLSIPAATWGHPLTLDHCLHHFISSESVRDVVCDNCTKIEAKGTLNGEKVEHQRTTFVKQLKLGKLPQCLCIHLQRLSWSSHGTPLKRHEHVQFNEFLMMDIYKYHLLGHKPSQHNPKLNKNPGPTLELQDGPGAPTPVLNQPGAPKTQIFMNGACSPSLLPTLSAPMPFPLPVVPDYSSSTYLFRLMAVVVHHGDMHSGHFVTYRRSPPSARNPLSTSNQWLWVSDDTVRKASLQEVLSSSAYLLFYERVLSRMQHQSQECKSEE
OTUD3 block – inhibitors of human OTUD3 deubiquitinase; inhibition, % at 25 µM; AID 1645858, 2021; actives 0.7% (n = 47,000); purified OTUD3, Ub-rhodamine fluorescence, 2 h
* = called active by the depositor; nt = no result given. No stated cut-off is given here; in the data, active means inhibition above about 30%; inactive means the rest.

SMILES	USP28 inh	USP17 inh	USP30 inh	OTUD3 block
Cc1cc(C)c(NC(=O)c2ccc3c(c2)S(=O)(=O)N=C2CCCCCN23)c(C)c1	-24.2	-11.4	-1.7	-6.2
CSc1ncccc1C(=O)Nc1ccnn1Cc1ccccc1Cl	6.0	8.2	15.2	3.1
COc1ccc(C2/C(=C(\O)c3ccccc3)C(=O)C(=O)N2c2cccc(C(F)(F)F)c2)cc1 (centres undefined)	10.4	nt	33.3*	0.0
CCc1nnc(SCC(=O)Nc2ccc(N3CCOCC3)cc2)n1CC(C)C	10.3	2.9	8.0	-0.8
COc1ccc(-n2nc(C)c3c2NC(=O)CC3C(=O)c2ccc(Cl)s2)cc1 (centres undefined)	-16.8	-12.2	-17.0	-7.9
Cc1nn(CCO)c2ncc(C(=O)c3cc(Cl)cc(Cl)c3O)cc12	-3.1	10.5	-16.2	-4.0
CCc1nc2sc3c(NCCN4CCOCC4)ncnc3c2c2c1COC(C)(C)C2	-6.7	5.1	-0.3	-0.1
CCn1c(CNc2ccc(C)cc2)nnc1SCC(=O)Nc1ccccc1Cl	4.9	-17.9	-30.7	-15.5
CCC(C)Oc1cccc(C(=O)Nc2ccc(CN3CCOCC3)cc2)c1 (centres undefined)	80.0*	-8.4	0.4	-3.3
COc1cccc(NC(=O)c2nnn(-c3ccccc3)n2)c1	66.3*	-0.8	0.2	-1.7
Cc1ccc(C)c(NC(=O)CSc2cc(N3CCCCC3)ncn2)c1	8.8	11.4	40.7*	16.4
CCc1cc2c(NCc3ccc(F)cc3)ncnc2s1	13.5	32.3*	26.8	7.2
Cc1ccccc1C(=O)Nc1cccc(SC(C(=O)Nc2ccc(O)c(C(=O)O)c2)c2ccccc2)c1 (centres undefined)	15.3	28.2	38.2*	10.6
Cc1cc2nc(N3CCN(C(=O)c4ccccc4)CC3)c3ccccc3n2n1	4.5	16.2	33.8*	6.4
CCc1cccc(C)c1NCC(=O)N1CCCc2ccccc21	-119.5	-105.0	-414.9	-91.9
CCOCCc1nnc(NC(=O)C(=O)c2cc(C)n(-c3ccc(F)cc3)c2C)s1	16.9	6.8	-16.7	6.4
CC1=C[C@H]2N(c3ccccc31)[C@H](C(=O)C(C)(C)C)[C@@H](C(=O)c1ccco1)[C@]21C(=O)Nc2ccccc21	-68.5	-57.0	-423.1	-68.4
CCN(C(=O)COC(=O)c1ccccc1OCc1ccccc1Cl)c1ccccc1	13.6	11.1	17.9	16.1
COc1ccc(CNC(=O)CN2C(=O)C(C)=C(c3ccc(C)cc3)S2(=O)=O)cc1	57.5*	7.8	-9.7	-7.0
CC(C)=CCC/C(C)=C/CCC(C)(O)C1Cc2c(c3ccccc3[n+]([O-])c2C)O1 (centres undefined)	6.9	18.9	30.3*	1.0
CC(C)Nc1nc(-c2ccccc2)nnc1-c1ccccc1	14.1	17.0	30.9*	13.5
CCN1C(=O)[C@H]2CN(C(C)=O)C[C@H]2C12CCN(S(=O)(=O)c1ccccc1F)CC2	4.3	5.6	14.2	9.4
CC(C)c1ccc(NC(=O)CN2C(=O)COc3ccc(C(=O)N4CCCC4)cc32)cc1	5.2	-13.6	10.4	9.4
Cc1nc2cc(C(=O)NCCC3=CCCCC3)ccc2n1-c1cccc(F)c1	39.7*	7.8	73.4*	6.1
C/C(Nc1ccc2oc(=O)ccc2c1)=C1/C(=O)CC2[C@H]1C2(C)C (some centres undefined)	-30.7	nt	-141.3	-20.3
SMILES	USP28 inh	USP17 inh	USP30 inh	OTUD3 block
Cc1cc(C)nc(SCCn2c(N3CCC(Cc4ccccc4)CC3)nc3c2c(=O)n(C)c(=O)n3C)n1	20.3	41.4*	56.2*	8.4
Cc1cccc(N2C(=O)/C(=C\c3ccc4c(c3)OCO4)c3ccccc3C2=O)c1	8.0	41.9*	-13.7	-7.2
Oc1cccc2c(-c3ccc(O)c4c(O)cccc34)ccc(O)c12	92.4*	98.1*	93.8*	76.4*
CC1CCCC(C)N1c1ncnc2c1CN(C1CCNCC1)C(=O)CN2C (centres undefined)	-55.7	-105.0	-204.9	-34.7
N#Cc1c(-c2ccccc2)cc(N2CCN(C3CCCCC3)CC2)n2c1nc1ccccc12	-24.8	-26.2	-70.6	-21.3
Nc1c(C(=O)NCc2ccc3c(c2)OCO3)nnn1Cc1ccc(Br)cc1F	40.3*	nt	75.4*	22.4
CC(=O)Nc1ccc(SCC(=O)c2cc(C)n(CC3COc4ccccc4O3)c2C)cc1 (centres undefined)	-19.2	-26.7	-57.6	-17.7
Cc1c(C(=O)Nc2ccc(-c3nnc4n3CCCCC4)cc2)oc2c1ccc1ccccc12	68.5*	-3.5	-12.1	-0.2
O=C(O)c1cc(NC(=O)C(Sc2cccc(NC(=O)c3ccccc3F)c2)c2ccccc2)ccc1O (centres undefined)	-36.7	-15.7	-166.7	-50.5
CC1(C)Oc2ccc(Cl)cc2[C@H]2OCC3(CCN(C(=O)c4ccc(=O)[nH]c4)CC3)C[C@@H]21	-0.2	-7.7	-2.2	-1.1
CCc1ncc(CN2CCC3(CC2)CN(C(C)=O)Cc2cc(C)ccc2O3)cn1	-8.0	-1.8	-11.7	-4.7
O=C(CC1CCCCC1)N1CCCC(c2nn(CCOc3ccccc3)c3nccnc23)C1 (centres undefined)	22.7	26.2	34.6*	26.6
O=C(COC(=O)c1ccc(NS(=O)(=O)c2ccc3c(c2)OCCO3)cc1)NCc1ccc(Cl)cc1	74.5*	18.1	50.4*	-18.1
CCOc1ccc(/C=C/C(=O)Nc2nnc(C)s2)cc1	-8.4	30.6*	-64.8	-11.3
Cc1ccccc1CC(=O)Nc1ccc2c(c1)Sc1ncccc1C(=O)N2C	nt	8.9	nt	10.9
O=C(c1ccco1)N1CCN=C1SCc1ccccc1F	74.7*	-12.5	-2.7	8.8
COC(=O)c1ccc(C(=O)Nc2cc3ccccc3cc2NC(=O)c2ccc(C(=O)OC)cc2)cc1	2.5	68.2*	40.8*	0.0
O=C(NC1CCCCCC1)c1cccc(S(=O)(=O)Nc2cc(C(F)(F)F)ccc2Cl)c1	14.8	33.4*	30.6*	6.3
Cc1cc(-c2ccccc2)nc2oc3c(=O)n(Cc4ccc(Cl)cc4)cnc3c12	2.2	9.1	0.1	0.0
COc1ccc(-n2nnc(-c3nc(-c4ccccc4F)no3)c2N)cc1	nt	51.8*	nt	0.6
C[C@H]1C(=O)N(C)[C@@H]2CCN(C(=O)C3CCCCC3)[C@@H]2C(=O)N1C	12.0	9.3	32.7*	10.3
Cc1ccc(-c2cc(C(F)F)n3ncc(C(=O)Nc4ccc(O)cc4)c3n2)cc1	6.3	34.6*	19.8	8.8
Cc1ncsc1CN1CCCC(c2nccnc2-c2ncc[nH]2)C1 (centres undefined)	-9.9	nt	0.3	-5.2
CCOC(=O)c1cccc(NC(=O)Cc2nc(-c3ccc(OC)cc3)no2)c1	7.5	-8.8	-3.9	0.0
O=C(CC(c1cccc(F)c1)n1cccc1)Nc1ccc2c(c1)OCCO2 (centres undefined)	1.0	1.8	0.9	-2.3
COc1ccc(C(=O)c2c[nH]cc2-c2ccc(C)cc2)cc1OC	-2.6	31.2*	13.0	0.9
CC(=O)N1CCO[C@@H]2CCN(C(=O)c3cnccn3)CC[C@H]21	-2.0	-16.9	-2.3	-0.3
O=C(NC[C@]1(O)CCN(CC2CCCCC2)C[C@H]1O)c1cnccn1	7.4	6.8	11.9	1.2
COc1cc(C(=O)Nc2nc3ccc(S(=O)(=O)N4CCCC4)cc3s2)cc(OC)c1OC	-22.2	40.4*	-67.3	-9.1
COc1ccc(-n2ccc(=O)c(-c3nc(-c4ccccc4F)no3)n2)cc1OC	62.8*	0.1	-283.6	5.8
